# Where “and” joins values, the source holds several entries; their conditions need not be identical. Identical values can stand only once. Results filed as inconclusive are left out. Entries that show only a call come without a potency. Values without a mark were called inactive. Calls of active or inactive are those of the source. The call rests on the fitted dose curve; in most records, active means well fitted curve in the direction sought with a large enough effect in the repeat runs; inconclusive means weak or mixed curves; inactive means no such curve, though single readings can be large; an effect the other way counts as inactive or inconclusive.
# Legend:
# [1] = target: Voltage-gated inwardly rectifying potassium channel KCNH2 (Homo sapiens) (UniProt Q12809); experiment: Human Ether-a-go-go-Related Gene (hERG) channel small molecule antagonists: fluorescence cell-based qHTS assay (AID 1671200);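 on activity change, negative = inhibition: hERG-expressing U2OS cells given a thallium stimulus after FluxOR II dye loading; series mostly up to about 77 µM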
# Outline: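 First, 1000 cells per well are seeded and cultured overnight at 37 C. Next, FluxOR II dye is loaded for 1 h at room temperature, protected from light. After 10 more minutes, stimulus is added and fluorescence is read.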
# [2] = target: Cytochrome P450 1A2 (Homo sapiens) (UniProt P05177); experiment: Cytochrome P450 Family 1 Subfamily A Member 2 (CYP1A2) small molecule antagonists: luciferase reporter qHTS assay (AID 1671199); on activity change, negative = inhibition: series mostly up to about 120 µM
# Outline: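 Steps: enzyme-substrate mix dispensed; test compounds and furafylline control pinned in; 10 min room temperature; NADPH regeneration solution added, 1 h; reaction stopped with luciferin detection reagent; luminescence read after 20 min.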
# [3] = target: Cytochrome P450 3A4 (Homo sapiens) (UniProt P08684); experiment: Cytochrome P450 Family 3 Subfamily A Member 4 (CYP3A4) small molecule antagonists: luciferase reporter qHTS assay (AID 1671201); on activity change, negative = inhibition: series mostly up to about 120 µM
# Outline: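 Enzyme and proluciferin substrate are mixed with test chemicals for 10 min, then NADPH regeneration system drives turnover for 1 h at room temperature. A detection reagent halts the reaction; luminescence after 20 min gives relative activity.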
# Further: nearly all actives have a fitted effect of over 50% in size.
# Potency means the concentration at half of the fitted maximal effect.
# Chain of Cytochrome P450 3A4 (Homo sapiens) (P08684 whole entry, looked up): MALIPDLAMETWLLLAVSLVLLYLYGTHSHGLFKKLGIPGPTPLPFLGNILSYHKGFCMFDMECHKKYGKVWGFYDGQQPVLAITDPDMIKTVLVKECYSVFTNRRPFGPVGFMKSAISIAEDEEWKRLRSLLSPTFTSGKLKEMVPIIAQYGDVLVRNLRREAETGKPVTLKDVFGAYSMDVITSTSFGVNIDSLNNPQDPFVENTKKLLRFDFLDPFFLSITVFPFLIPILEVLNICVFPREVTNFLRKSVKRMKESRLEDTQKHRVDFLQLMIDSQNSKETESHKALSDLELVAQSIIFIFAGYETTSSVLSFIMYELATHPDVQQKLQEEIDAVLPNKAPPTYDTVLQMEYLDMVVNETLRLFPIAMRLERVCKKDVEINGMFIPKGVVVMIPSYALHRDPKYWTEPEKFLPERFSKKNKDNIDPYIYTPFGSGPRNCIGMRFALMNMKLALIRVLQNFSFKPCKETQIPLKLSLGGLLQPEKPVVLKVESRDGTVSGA
# Chain of Voltage-gated inwardly rectifying potassium channel KCNH2 (Homo sapiens) (Q12809 whole entry, looked up): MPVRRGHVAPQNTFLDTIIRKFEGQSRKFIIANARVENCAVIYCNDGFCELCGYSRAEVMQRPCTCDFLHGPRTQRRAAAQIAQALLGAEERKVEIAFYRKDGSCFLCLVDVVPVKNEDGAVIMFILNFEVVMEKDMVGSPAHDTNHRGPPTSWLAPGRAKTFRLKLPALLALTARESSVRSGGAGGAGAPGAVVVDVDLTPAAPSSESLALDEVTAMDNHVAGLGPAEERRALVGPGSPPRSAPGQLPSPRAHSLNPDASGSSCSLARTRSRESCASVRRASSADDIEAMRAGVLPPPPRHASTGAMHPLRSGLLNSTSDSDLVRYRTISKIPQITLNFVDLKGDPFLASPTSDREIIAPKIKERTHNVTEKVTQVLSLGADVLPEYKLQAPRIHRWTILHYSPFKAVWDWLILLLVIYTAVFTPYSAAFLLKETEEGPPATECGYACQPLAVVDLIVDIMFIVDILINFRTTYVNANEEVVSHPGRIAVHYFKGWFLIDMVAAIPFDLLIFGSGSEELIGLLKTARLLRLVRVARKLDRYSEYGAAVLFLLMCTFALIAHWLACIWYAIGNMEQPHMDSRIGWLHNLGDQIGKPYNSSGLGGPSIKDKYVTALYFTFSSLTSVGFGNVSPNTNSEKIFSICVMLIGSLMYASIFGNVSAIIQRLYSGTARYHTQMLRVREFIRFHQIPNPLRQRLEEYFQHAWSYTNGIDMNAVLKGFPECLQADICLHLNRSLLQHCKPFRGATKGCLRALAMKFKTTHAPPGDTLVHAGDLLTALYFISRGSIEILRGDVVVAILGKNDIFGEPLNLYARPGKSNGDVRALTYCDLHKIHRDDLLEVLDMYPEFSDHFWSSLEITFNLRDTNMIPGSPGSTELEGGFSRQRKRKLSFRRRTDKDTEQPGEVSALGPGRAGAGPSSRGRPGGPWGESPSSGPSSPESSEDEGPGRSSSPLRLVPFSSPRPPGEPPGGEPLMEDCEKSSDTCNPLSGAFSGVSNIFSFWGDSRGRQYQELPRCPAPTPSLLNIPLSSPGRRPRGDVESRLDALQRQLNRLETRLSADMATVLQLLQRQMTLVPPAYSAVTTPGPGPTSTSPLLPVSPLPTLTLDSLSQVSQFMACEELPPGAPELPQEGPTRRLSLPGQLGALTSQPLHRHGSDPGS
# Chain of Cytochrome P450 1A2 (Homo sapiens) (P05177 whole entry, looked up): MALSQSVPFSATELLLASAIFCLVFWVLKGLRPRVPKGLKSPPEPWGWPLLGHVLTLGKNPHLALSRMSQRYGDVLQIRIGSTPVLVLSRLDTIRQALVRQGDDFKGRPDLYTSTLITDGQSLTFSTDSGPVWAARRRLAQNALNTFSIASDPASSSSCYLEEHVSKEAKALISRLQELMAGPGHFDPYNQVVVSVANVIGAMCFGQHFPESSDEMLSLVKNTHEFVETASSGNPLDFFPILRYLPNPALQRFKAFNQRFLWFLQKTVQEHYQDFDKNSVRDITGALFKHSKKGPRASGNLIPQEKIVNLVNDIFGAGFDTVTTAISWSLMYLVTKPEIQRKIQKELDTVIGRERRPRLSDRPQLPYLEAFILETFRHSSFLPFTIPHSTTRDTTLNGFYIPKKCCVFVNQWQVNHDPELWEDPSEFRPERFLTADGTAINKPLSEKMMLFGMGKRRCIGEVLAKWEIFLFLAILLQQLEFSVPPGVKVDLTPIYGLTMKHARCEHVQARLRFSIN
compound,measurement,setting,value
Clc1ccc(C(Cn2ccnc2)OCc2c(Cl)cccc2Cl)c(Cl)c1 (stereo unspecified),Potency,[1],7.56 µM (active)
CCC1CCCCC1,Potency,[2],inactive
same,Potency,[1],inactive
same,Potency,[3],inactive
CC(C)(C)c1cc(/C=C2\SC(=N)NC2=O)cc(C(C)(C)C)c1O,Potency,[1],inactive
Cc1cccc(C)c1NC(=O)CN1CCN(CCCC(c2ccc(F)cc2)c2ccc(F)cc2)CC1,Potency,[2],inactive
same,Potency,[3],inactive
CCN1CCN(c2cc(-c3ccc(F)cc3)c3c(n2)CCCCCC3)CC1,Potency,[1],4.65 µM (active)
CCCCCCCC/C=C\CCCCCCCC(=O)OCCOC(=O)CCCCCCC/C=C\CCCCCCCC,Potency,[2],52.2 µM (active)
same,Potency,[3],10.4 µM (active)
CC(C)(C)CC(C)(C)c1ccccc1O,Potency,[2],35.8 µM (active)
same,Potency,[3],63.6 µM (active)
CC1=CCC(=O)O1,Potency,[2],inactive
same,Potency,[1],inactive
same,Potency,[3],inactive
c1ccc(Sc2ccccc2)cc1,Potency,[2],31.7 µM (active)
same,Potency,[3],inactive
CCCCCCC(C)OC(=O)COc1nc(F)c(Cl)c(N)c1Cl (stereo unspecified),Potency,[2],5.64 µM (active)
same,Potency,[1],38.9 µM (active)
same,Potency,[3],7.96 µM (active)
CSc1ccc2c(c1)N(CCC1CCCCN1C)c1ccccc1S2 (stereo unspecified),Potency,[2],28.1 µM (active) and 15.5 µM (active)
same,Potency,[3],inactive
S=C(SSSSSSC(=S)N1CCCCC1)N1CCCCC1,"activity change, negative = inhibition",[1],-18.7% [at 15.8 µM]
C[C@H]1O[C@@H](O[C@H]2[C@@H](O)C[C@H](O[C@H]3[C@@H](O)C[C@H](O[C@H]4CC[C@@]5(C)[C@H](CC[C@@H]6[C@@H]5C[C@@H](O)[C@]5(C)[C@@H](C7=CC(=O)OC7)CC[C@]65O)C4)O[C@@H]3C)O[C@@H]2C)C[C@H](O)[C@@H]1O,Potency,[1],inactive
NC1(c2ccc(-c3nc4ccn5c(=O)[nH]nc5c4cc3-c3ccccc3)cc2)CCC1,Potency,[2],inactive
same,Potency,[3],inactive
O=C1OC(OC(=O)c2cccnc2Nc2cccc(C(F)(F)F)c2)c2ccccc21 (stereo unspecified),Potency,[2],9.77 µM (active)
same,Potency,[3],inactive
CC(=O)O[C@@H]1C[C@@H]2CC[C@@]1(C)C2(C)C,Potency,[2],39.9 µM (active)
same,Potency,[1],inactive
same,Potency,[3],inactive
C=CC(=O)OCCOCC(CC)(COCCOC(=O)C=C)COCCOC(=O)C=C,Potency,[1],inactive
C=CC(=O)OCCC#N,Potency,[2],inactive
same,Potency,[1],inactive
same,Potency,[3],inactive
CC(=O)Nc1ccc(O)cc1,Potency,[1],inactive
CCCCC(CC)COC(=O)c1ccc(O)cc1 (stereo unspecified),Potency,[2],31.6 µM (active) and 35.6 µM (active)
same,Potency,[3],70.7 µM (active)
CC(C)(c1cc(Br)c(OCCO)c(Br)c1)c1cc(Br)c(OCCO)c(Br)c1,Potency,[2],27.6 µM (active)
same,Potency,[3],49.2 µM (active)
CCCCCCOc1cc(C)c(O)c(C)c1C,Potency,[2],11.4 µM (active)
same,Potency,[3],28.6 µM (active)
CC(C)OC(=O)c1cc(C(=O)OC(C)C)cc([N+](=O)[O-])c1,Potency,[2],2.33 µM (active)
same,Potency,[3],inactive
COC(=O)[C@]1(C)CCC[C@@]2(C)[C@H]1CC=C1C=C(C(C)C)CC[C@@H]12,Potency,[1],inactive
CCc1cccc(CC)c1N(COC)C(=O)CS(=O)(=O)O,Potency,[2],inactive
same,Potency,[1],inactive
same,Potency,[3],inactive
Cc1cn[nH]c1,Potency,[1],inactive
CCCCN(CCCC)CCC(O)c1cc2c(Cl)cc(Cl)cc2c2cc(C(F)(F)F)ccc12 (stereo unspecified),Potency,[1],1.07 µM (active)
c1cc(OCC2CO2)cc(OCC2CO2)c1 (stereo unspecified),Potency,[1],inactive
same,Potency,[3],35.3 µM (active)
Nc1ncnc2c1ncn2[C@@H]1O[C@H](COP(=O)(O)O)[C@@H](O)[C@H]1O,Potency,[1],inactive
same,Potency,[3],inactive
O=C(O)CCCCCCC(=O)O,Potency,[1],inactive
same,Potency,[3],inactive
CC1CNCC(C)O1 (stereo unspecified),Potency,[1],inactive
same,Potency,[3],inactive
Oc1c(Br)cc(Br)c2cccnc12,Potency,[1],inactive
same,Potency,[3],inactive
O=C(Oc1ccccc1)c1cccc(C(=O)Oc2ccccc2)c1,Potency,[3],inactive
COc1cccc(O)c1,Potency,[1],inactive
same,Potency,[3],inactive
CO[C@H]1C=CO[C@@]2(C)Oc3c(C)c(O)c4c(O)c(cc(O)c4c3C2=O)NC(=O)/C(C)=C\C=C/[C@H](C)[C@H](O)[C@@H](C)[C@@H](O)[C@@H](C)[C@H](OC(C)=O)[C@@H]1C,Potency,[3],1.27 µM (active)
O=C(NO)c1ccccc1,Potency,[1],inactive
same,Potency,[3],inactive
CCCCCCCCCCCCCOP(=O)(O)O,Potency,[1],inactive
same,Potency,[3],inactive
C/C=C/CO,Potency,[1],inactive
same,Potency,[3],inactive
CCN(CC)CCCN(c1ccccc1)C1Cc2ccccc2C1,Potency,[1],2.13 µM (active)
same,Potency,[3],inactive
CC(C)=C1CC[C@@H](C)CC1=O,Potency,[1],inactive
same,Potency,[3],inactive
CC(C)(C)C1=CC(=O)C=C(C(C)(C)C)C1=O,Potency,[1],inactive
same,Potency,[3],inactive
CCCCCCS,Potency,[1],inactive
same,Potency,[3],inactive
C=CCCCCCCC=C,Potency,[1],inactive
CC1(C)COCN1,Potency,[1],inactive
same,Potency,[3],inactive
COC(=O)CC#N,Potency,[1],inactive
same,Potency,[3],inactive
CC(C)N=C(N)/N=C(\N)Nc1ccc(Cl)cc1,Potency,[3],inactive
Clc1nc2ccccc2s1,Potency,[1],inactive
same,Potency,[3],inactive
C[Si](C)(C)Cl,Potency,[1],inactive
same,Potency,[3],inactive
COC(=O)CC(C)CCC=C(C)C (stereo unspecified),Potency,[1],inactive
same,Potency,[3],inactive
CC(O)C#CC(C)O (stereo unspecified),Potency,[1],inactive
same,Potency,[3],inactive
CC1=C(/C=C/C(C)=C/C=C/C(C)=C\C=O)C(C)(C)CCC1,Potency,[3],30 µM (active)
C1CC(COCC2CO2)CCC1COCC1CO1 (stereo unspecified),Potency,[1],inactive
same,Potency,[3],inactive
CCCCOC(=O)C(C)CC (stereo unspecified),Potency,[1],inactive
same,Potency,[3],inactive
CCCCCCCC/C=C/CCCOC(C)=O,Potency,[1],inactive
same,Potency,[3],inactive
CCCN(CCc1cccs1)[C@H]1CCc2c(O)cccc2C1,Potency,[1],3.01 µM (active)
CCc1cccc(CC)c1NC(=O)C(=O)O,Potency,[1],inactive
same,Potency,[3],inactive
Cc1cccc(Br)c1,Potency,[1],inactive
same,Potency,[3],inactive
COc1ccc(C#N)cc1,Potency,[1],inactive
same,Potency,[3],inactive
COc1nccnc1CC(C)C,Potency,[1],inactive
same,Potency,[3],inactive
CC(=O)c1ccccc1N,Potency,[1],inactive
same,Potency,[3],inactive
C=CC/C=C/C/C=C/C/C=C/C,Potency,[1],inactive
same,Potency,[3],inactive
CCC(=O)OCCc1ccccc1,Potency,[1],inactive
same,Potency,[3],inactive
NC(=O)c1nc(-c2cccc(-c3cc(F)ccc3OCC(F)(F)C(F)(F)F)c2)n[nH]1,Potency,[1],43.6 µM (active)
CC1(C)C(=O)N(CO)C(=O)N1CO,Potency,[1],inactive
same,Potency,[3],inactive
CCCCCCCCCCCC(=O)N(CC)CC,Potency,[1],inactive
same,Potency,[3],inactive
C#CC(O)CCC (stereo unspecified),Potency,[1],inactive
same,Potency,[3],inactive
